# Measurements as given in PubChem BioAssay (Tox21).
# Results filed as inconclusive are left out. Entries that show only a call come without a potency. The source made the active and inactive calls. Unless noted, calls come from the whole dose curve; as a rule, active = well fitted curve in the direction sought with a large enough effect in the repeat runs; inconclusive = weak or mixed curves; inactive = no such curve, though single readings can be large; an effect the other way counts as inactive or inconclusive.
# Columns and labels:
# [1] = molecular target: Thyrotropin-releasing hormone receptor (Homo sapiens) (UniProt P34981); test: qHTS assay to identify small molecule agonists of the thyrotropin-releasing hormone receptor (TRHR) signaling pathway (AID 1346891; calls by dose curve; note: series mostly up to about 58 µM)
# In short: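 Intracellular calcium rise, read as fluorescence every second for 3 min, served as the agonist signal in dye-loaded HEK293 cells expressing TRHR; each compound ran at 15 concentrations in triplicate.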
# [2] = Human pregnane X receptor (PXR) small molecule agonists, qHTS cell viability counter screen (AID 1346977); note: nearly all actives have a fitted effect of over 50% in size; note: potency is the fitted concentration of half-maximal effect
# In short: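 PXR-Luc HepG2, 2,000 cells/well, 5% charcoal-stripped FBS; 5hr settle; cpd 24hr, 37C/5% CO2; CellTiter-Fluor at 23hr, read 1hr later (fluorescence).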
# [3] = Caspase-3/7 induction in HepG2 cells by small molecules, qHTS assay (AID 1346978); note: nearly all actives have a fitted effect of over 15% in size
# In short: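 Caspase-3/7 induction was measured by Caspase-Glo 3/7 luminescence (30 min, room temperature) after a 17 hr compound exposure of wild-type HepG2 cells seeded at 2,000 per well and pre-incubated 5 hr.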
# [4] = Caspase-3/7 induction in CHO-K1 cells by small molecules, qHTS cell viability counter screen (AID 1346979); note: nearly all actives have a fitted effect of over 35% in size; note: potency is the fitted concentration of half-maximal effect
# In short: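 Cells (CHO-K1, wild type) are plated at 1,500 per well and incubated 5hr. Test compounds in DMSO are then pinned in, followed by 16hr at 37C and 5% CO2. Viability is read by CellTiter-Fluor fluorescence after 1hr.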
# [5] = Caspase-3/7 induction in CHO-K1 cells by small molecules, qHTS assay (AID 1346980); note: nearly all actives have a fitted effect of over 15% in size
# In short: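 Luminescent Caspase-Glo 3/7 read (30min, room temperature) quantified apoptosis induction. Cells were wild-type CHO-K1, treated with compound for 17hr at 37 C and 5% CO2.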
# [6] = Caspase-3/7 induction in HepG2 cells by small molecules, qHTS cell viability counter screen (AID 1346981); note: nearly all actives have a fitted effect of over 30% in size; note: potency is the fitted concentration of half-maximal effect
# In short: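 Fluorescence read-out of live-cell protease activity (CellTiter-Fluor) after 1 hr with reagent. This was measured in the same wells as the caspase-3/7 luminescence, on HepG2 cells exposed to DMSO-dissolved compounds for 16 hr at 37 C.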
# [7] = molecular target: Nuclear receptor subfamily 1 group I member 2 (Homo sapiens) (UniProt O75469); test: Human pregnane X receptor (PXR) small molecule agonists, qHTS assay (AID 1346982); note: nearly all actives have a fitted effect of over 35% in size; note: potency is the fitted concentration of half-maximal effect
# In short: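 HepG2 PXR-Luc reporter line, 5% charcoal-stripped FBS; 5 hr pre-incubation, compound (DMSO) 24 hr at 37 C/5% CO2; ONE-Glo 30 min RT; luminescence read-out.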
# [8] = molecular target: Cytochrome P450 2C19 (Homo sapiens) (UniProt P33261); test: Cytochrome P450 Family 2 Subfamily C Member 19 (CYP2C19) small molecule antagonists: luciferase reporter qHTS assay (AID 1671197); note: nearly all actives have a fitted effect of over 65% in size; note: potency is the fitted concentration of half-maximal effect
# In short: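 Light output is proportional to CYP2C19 activity: proluciferin substrate is converted to luciferin, then detected by a luciferin detection reagent that also stops the 1 h, 37C NADPH-driven reaction. Ketoconazole serves as positive control.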
# [9] = molecular target: Cytochrome P450 2C9 (Homo sapiens) (UniProt P11712); test: Cytochrome P450 Family 2 Subfamily C Member 9 (CYP2C9) small molecule antagonists: luciferase reporter qHTS assay (AID 1671198); note: nearly all actives have a fitted effect of over 50% in size; note: potency is the fitted concentration of half-maximal effect
# In short: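 Enzyme-substrate mix preincubated with compound 10 min at room temperature; reaction started with NADPH regeneration solution, 1 h 37C. Luminescent luciferin product read after 20 min detection reagent.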
# [10] = molecular target: Cytochrome P450 1A2 (Homo sapiens) (UniProt P05177); test: Cytochrome P450 Family 1 Subfamily A Member 2 (CYP1A2) small molecule antagonists: luciferase reporter qHTS assay (AID 1671199); note: nearly all actives have a fitted effect of over 50% in size; note: potency is the fitted concentration of half-maximal effect
# In short: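 Luminescence readout (relative luminescence units) after luciferin detection reagent, 20 min RT. Preceded by 1 h room-temperature CYP1A2 reaction with NADPH regeneration solution following 10 min compound preincubation with enzyme and proluciferin substrate. Furafylline positive control.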
# [11] = molecular target: Voltage-gated inwardly rectifying potassium channel KCNH2 (Homo sapiens) (UniProt Q12809); test: Human Ether-a-go-go-Related Gene (hERG) channel small molecule antagonists: fluorescence cell-based qHTS assay (AID 1671200);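 note: hERG-expressing U2OS cells given a thallium stimulus after FluxOR II dye loading; series mostly up to about 77 µM; nearly all actives have a fitted effect of over 50% in size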
# In short: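 Channel function was assessed by thallium flux. Cells seeded the previous day and kept at 37 C took up FluxOR II dye over 1 h in the dark at room temperature, then sat another 10 min before stimulation.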
# [12] = molecular target: Cytochrome P450 3A4 (Homo sapiens) (UniProt P08684); test: Cytochrome P450 Family 3 Subfamily A Member 4 (CYP3A4) small molecule antagonists: luciferase reporter qHTS assay (AID 1671201); note: nearly all actives have a fitted effect of over 50% in size; note: potency is the fitted concentration of half-maximal effect
# In short: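 Compounds in DMSO were pin-transferred onto CYP3A4 enzyme-substrate mix and held 10 min at room temperature. NADPH regenerating solution started the reaction for 1 h; luciferin detection reagent stopped it, and luminescence was read after 20 min.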
# [13] = molecular target: Cytochrome P450 2D6 (Homo sapiens) (UniProt P10635); test: Cytochrome P450 Family 2 Subfamily D Member 6 (CYP2D6) small molecule antagonists: luciferase reporter qHTS assay (AID 1671196)
# In short: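 Luminogenic proluciferin substrate, CYP2D6 enzyme; 10 min RT preincubation with compound, NADPH regeneration system added, 1 h RT. Stop/detection reagent, 20 min RT, luminescence read (RLU). Signal proportional to CYP activity.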
# Cytochrome P450 2C9 (Homo sapiens), sequence (P11712 whole entry, looked up): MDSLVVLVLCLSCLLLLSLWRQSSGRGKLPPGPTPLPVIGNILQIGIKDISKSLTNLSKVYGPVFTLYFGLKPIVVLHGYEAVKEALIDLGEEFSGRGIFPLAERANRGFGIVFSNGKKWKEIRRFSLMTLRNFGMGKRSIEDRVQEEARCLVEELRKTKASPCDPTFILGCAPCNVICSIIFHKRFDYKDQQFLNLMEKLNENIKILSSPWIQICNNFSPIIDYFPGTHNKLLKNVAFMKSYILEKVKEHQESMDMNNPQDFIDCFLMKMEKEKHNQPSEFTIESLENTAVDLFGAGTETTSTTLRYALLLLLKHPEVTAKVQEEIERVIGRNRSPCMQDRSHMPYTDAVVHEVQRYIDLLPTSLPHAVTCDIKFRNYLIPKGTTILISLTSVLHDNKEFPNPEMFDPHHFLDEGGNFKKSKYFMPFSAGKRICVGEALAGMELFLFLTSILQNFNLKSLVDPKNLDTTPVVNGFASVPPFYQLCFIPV
# Cytochrome P450 1A2 (Homo sapiens), sequence (P05177 whole entry, looked up): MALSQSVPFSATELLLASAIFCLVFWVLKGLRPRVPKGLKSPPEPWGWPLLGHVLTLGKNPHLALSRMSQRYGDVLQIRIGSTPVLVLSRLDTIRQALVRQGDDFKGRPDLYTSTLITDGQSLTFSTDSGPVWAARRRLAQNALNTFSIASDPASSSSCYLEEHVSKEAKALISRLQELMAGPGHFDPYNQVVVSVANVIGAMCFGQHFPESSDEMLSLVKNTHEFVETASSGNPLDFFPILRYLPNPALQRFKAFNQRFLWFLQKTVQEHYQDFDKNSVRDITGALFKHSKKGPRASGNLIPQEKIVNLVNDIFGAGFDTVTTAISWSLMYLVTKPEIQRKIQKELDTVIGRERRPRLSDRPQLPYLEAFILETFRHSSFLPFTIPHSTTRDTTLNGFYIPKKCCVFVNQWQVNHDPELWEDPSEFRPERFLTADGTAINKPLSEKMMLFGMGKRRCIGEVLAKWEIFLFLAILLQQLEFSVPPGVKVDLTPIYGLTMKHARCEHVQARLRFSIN
# Cytochrome P450 2C19 (Homo sapiens), sequence (P33261 whole entry, looked up): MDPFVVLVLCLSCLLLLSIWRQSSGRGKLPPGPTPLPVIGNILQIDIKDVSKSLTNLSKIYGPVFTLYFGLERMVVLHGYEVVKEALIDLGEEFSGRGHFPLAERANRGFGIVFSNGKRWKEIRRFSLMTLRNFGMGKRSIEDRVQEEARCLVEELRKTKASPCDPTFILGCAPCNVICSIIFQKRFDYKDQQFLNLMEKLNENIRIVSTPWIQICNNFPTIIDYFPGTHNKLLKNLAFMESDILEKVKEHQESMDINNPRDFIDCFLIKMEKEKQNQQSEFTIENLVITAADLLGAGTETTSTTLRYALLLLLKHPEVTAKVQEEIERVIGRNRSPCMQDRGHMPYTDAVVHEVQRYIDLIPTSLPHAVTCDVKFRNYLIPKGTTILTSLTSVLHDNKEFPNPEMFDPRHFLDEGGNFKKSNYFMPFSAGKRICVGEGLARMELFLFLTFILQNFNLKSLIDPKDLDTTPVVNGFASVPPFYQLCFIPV
# Cytochrome P450 2D6 (Homo sapiens), sequence (P10635 whole entry, looked up): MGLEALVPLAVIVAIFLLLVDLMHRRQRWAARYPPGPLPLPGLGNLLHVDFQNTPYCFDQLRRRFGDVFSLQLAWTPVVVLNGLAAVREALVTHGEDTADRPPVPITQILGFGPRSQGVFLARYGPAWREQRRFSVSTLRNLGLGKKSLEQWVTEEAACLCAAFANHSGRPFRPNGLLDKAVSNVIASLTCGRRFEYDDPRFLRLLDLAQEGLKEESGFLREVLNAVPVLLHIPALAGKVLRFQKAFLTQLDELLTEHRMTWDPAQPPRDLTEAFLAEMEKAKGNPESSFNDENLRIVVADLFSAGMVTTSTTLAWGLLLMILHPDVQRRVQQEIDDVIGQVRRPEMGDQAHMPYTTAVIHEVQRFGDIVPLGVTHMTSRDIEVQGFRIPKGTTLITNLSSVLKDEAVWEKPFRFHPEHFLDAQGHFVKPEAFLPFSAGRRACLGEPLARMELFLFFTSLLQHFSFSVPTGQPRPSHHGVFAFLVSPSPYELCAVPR
# Cytochrome P450 3A4 (Homo sapiens), sequence (P08684 whole entry, looked up): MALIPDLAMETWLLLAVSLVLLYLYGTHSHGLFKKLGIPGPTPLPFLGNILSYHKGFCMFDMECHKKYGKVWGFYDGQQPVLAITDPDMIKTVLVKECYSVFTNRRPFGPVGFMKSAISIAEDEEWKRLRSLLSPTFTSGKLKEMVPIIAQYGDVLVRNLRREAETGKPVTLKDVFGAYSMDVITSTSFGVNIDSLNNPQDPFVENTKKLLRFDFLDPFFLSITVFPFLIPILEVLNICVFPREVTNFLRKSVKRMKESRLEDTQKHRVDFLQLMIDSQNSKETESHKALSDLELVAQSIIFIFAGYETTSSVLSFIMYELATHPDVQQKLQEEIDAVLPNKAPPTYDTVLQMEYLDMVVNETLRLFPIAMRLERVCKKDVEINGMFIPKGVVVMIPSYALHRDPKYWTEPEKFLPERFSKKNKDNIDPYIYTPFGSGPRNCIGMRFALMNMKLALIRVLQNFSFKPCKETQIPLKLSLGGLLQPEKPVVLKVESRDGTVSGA
# Nuclear receptor subfamily 1 group I member 2 (Homo sapiens), sequence (O75469 whole entry, looked up): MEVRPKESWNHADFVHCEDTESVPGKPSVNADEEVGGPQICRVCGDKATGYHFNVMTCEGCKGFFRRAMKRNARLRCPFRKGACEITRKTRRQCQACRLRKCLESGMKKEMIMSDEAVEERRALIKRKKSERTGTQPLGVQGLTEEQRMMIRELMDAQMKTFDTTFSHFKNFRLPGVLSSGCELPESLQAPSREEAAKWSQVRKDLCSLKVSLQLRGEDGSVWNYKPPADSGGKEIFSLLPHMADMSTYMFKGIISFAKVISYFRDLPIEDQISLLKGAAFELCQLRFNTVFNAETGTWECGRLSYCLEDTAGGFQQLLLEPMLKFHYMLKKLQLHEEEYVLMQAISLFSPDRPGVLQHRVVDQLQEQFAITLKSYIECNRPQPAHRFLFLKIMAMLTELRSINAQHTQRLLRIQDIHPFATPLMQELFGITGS
# Voltage-gated inwardly rectifying potassium channel KCNH2 (Homo sapiens), sequence (Q12809 whole entry, looked up): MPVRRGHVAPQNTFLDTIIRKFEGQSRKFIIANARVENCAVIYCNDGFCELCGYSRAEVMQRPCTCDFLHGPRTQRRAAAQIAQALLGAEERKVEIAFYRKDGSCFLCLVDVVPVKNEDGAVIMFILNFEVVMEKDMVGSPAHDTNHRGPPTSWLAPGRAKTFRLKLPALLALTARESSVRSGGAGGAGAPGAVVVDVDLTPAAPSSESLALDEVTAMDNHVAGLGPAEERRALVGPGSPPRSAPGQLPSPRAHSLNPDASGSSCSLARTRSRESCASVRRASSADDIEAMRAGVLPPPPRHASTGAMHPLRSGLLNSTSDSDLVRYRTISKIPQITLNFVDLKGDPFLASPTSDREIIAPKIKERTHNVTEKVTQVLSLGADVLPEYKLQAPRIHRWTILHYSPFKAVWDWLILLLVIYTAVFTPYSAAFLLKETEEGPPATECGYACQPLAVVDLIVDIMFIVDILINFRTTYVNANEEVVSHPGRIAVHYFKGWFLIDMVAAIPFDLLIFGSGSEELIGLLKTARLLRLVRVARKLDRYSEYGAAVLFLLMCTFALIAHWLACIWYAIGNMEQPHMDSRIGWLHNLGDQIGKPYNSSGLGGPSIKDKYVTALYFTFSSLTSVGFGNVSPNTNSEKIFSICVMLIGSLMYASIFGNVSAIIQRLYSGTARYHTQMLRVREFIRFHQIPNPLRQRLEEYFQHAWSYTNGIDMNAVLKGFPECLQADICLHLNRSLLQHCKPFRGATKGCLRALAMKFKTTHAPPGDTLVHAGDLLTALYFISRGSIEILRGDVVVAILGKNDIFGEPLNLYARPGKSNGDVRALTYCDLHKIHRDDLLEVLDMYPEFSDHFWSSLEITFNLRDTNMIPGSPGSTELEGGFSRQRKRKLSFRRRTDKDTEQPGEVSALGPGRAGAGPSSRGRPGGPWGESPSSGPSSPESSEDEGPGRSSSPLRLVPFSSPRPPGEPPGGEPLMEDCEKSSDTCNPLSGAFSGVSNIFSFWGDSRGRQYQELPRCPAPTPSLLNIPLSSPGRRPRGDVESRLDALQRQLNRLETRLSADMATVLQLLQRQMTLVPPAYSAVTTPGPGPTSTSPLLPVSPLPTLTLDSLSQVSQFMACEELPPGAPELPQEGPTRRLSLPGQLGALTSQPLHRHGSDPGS
# Thyrotropin-releasing hormone receptor (Homo sapiens), sequence (P34981 whole entry, looked up): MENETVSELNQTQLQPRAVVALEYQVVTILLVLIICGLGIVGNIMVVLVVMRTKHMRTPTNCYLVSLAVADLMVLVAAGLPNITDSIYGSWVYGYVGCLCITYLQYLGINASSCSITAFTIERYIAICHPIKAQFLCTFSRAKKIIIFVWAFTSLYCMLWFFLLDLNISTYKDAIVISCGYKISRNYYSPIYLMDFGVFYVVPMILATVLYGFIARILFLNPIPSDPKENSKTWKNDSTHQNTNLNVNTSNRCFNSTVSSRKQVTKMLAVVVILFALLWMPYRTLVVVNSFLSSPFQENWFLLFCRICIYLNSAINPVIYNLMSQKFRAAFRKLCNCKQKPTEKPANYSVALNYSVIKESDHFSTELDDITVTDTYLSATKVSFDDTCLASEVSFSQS
Structure (SMILES),Potency [1],Potency [2],Potency [3],Potency [4],outcome [5],Potency [6],Potency [7],Potency [8],Potency [9],Potency [10],Potency [11],Potency [12],Potency [13]
c1cc[c]([Bi]([c]2ccccc2)[c]2ccccc2)cc1,inactive,inactive,inactive,61.1 µM (active),inactive,inactive,15.4 µM (active),0.283 µM (active),1 µM (active),inactive,–,–,–
CNC(=O)N(c1ccccc1)c1ccccc1,inactive,inactive,inactive,43.5 µM (active),inactive,inactive,48.8 µM (active),inactive,inactive,40.1 µM (active),inactive,inactive,–
CCCCCCOC(=O)C(C)C,inactive,inactive,inactive,inactive,inactive,inactive,inactive,–,inactive,–,inactive,inactive,–
CN1Cc2cc(C(=O)N3CCC(C4CCNCC4)CC3)ccc2N[C@@H](CC(=O)O)C1=O,inactive,inactive,inactive,inactive,inactive,inactive,inactive,inactive,inactive,inactive,inactive,inactive,–
O=C(C(=O)c1ccccc1)c1ccccc1,inactive,inactive,inactive,inactive,inactive,inactive,inactive,8.9 µM (active),inactive,11.2 µM (active),inactive,inactive,–
CCC(C)(O)CCC=C(C)C (stereo not drawn),inactive,inactive,inactive,inactive,inactive,inactive,inactive,–,inactive,–,inactive,inactive,inactive
NC(=O)Nc1ccc(Cl)c(Cl)c1,inactive,inactive,inactive,inactive,inactive,inactive,48.4 µM (active),–,–,8.91 µM (active),inactive,inactive,–
CC(Cl)C(Cl)Cl (stereo not drawn),inactive,inactive,inactive,inactive,inactive,inactive,inactive,31.2 µM (active),–,–,inactive,–,–
CC(N)CN (stereo not drawn),inactive,inactive,inactive,inactive,inactive,inactive,inactive,60.5 µM (active),–,–,inactive,inactive,–
O=C(O)c1snc(Cl)c1Cl,inactive,inactive,inactive,inactive,inactive,inactive,inactive,–,–,–,inactive,inactive,inactive
O=C(CCCCCCCCC#CI)Oc1ccccc1,inactive,inactive,inactive,inactive,inactive,inactive,inactive,–,17.4 µM (active),–,inactive,inactive,–
CCCCCCOC(=O)CCCCCCCC(=O)OCCCCCC,inactive,inactive,inactive,inactive,inactive,inactive,inactive,–,inactive,–,inactive,inactive,inactive
O=Cc1c(Cl)cccc1Cl,inactive,inactive,inactive,inactive,inactive,inactive,inactive,inactive,inactive,–,inactive,inactive,–
CCOC(=O)/C=C/C(=O)O,inactive,inactive,inactive,inactive,inactive,inactive,inactive,inactive,inactive,–,inactive,inactive,–
CCCCCCCCSCCO,inactive,inactive,inactive,inactive,inactive,inactive,inactive,–,44.8 µM (active),39.9 µM (active),inactive,inactive,inactive
COc1ccccc1N=Nc1c(S(=O)(=O)O)cc2cc(S(=O)(=O)O)cc(NC(C)=O)c2c1O,inactive,22.9 µM (active),inactive,25.7 µM (active),inactive,25.7 µM (active),inactive,29.8 µM (active),33.5 µM (active),33.5 µM (active),inactive,33.5 µM (active),–
Cc1ccnc2ccccc12,inactive,inactive,inactive,inactive,inactive,inactive,inactive,inactive,inactive,–,inactive,inactive,–
CCCCCCCCCCCC[N+](C)(C)CCCS(=O)(=O)[O-],inactive,inactive,inactive,inactive,inactive,inactive,inactive,–,inactive,inactive,inactive,inactive,–
c1ccc(COCc2ccccc2)cc1,inactive,inactive,inactive,inactive,inactive,inactive,inactive,–,–,inactive,inactive,inactive,inactive
CN1C(=O)CC(C)(c2ccccc2)C1=O (stereo not drawn),inactive,inactive,inactive,inactive,inactive,inactive,inactive,inactive,inactive,inactive,inactive,inactive,–
